Where “and” joins values, the source holds several entries; their conditions need not be identical. Identical values can stand only once. Records with an inconclusive call do not appear. Calls of active or inactive are those of the source. The calls were made as follows: active = hit-call score of the fitted dose curve at least 0.9, where 1 is the maximum; inconclusive = response in the unintended direction; inactive = score below 0.9.

The assay is described as follows: CCTE_Mundy_HCI_Cortical_Synap_Neur_Matur_NeuronCount: CCTE's Synaptogenesis and Neurite Maturation Assay in rat cortical cells for Neuron Count, Mundy Lab (AID 2284242).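 As to AC50: hits reduce neuron count versus DMSO baseline.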 The protocol: CCTE_Mundy_HCI_Cortical_Synap&Neurite_Matur is a multiplexed, cell-based-readout assay that uses rat primary cortical cells with measurements taken at 288.33 hours after chemical dosing in a microplate: 96-well plate.CCTE_Mundy_HCI_Cortical_Synap_Neur_Matur_NeuronCount is one of eight components of the CCTE_Mundy_HCI_Cortical_Synap&Neurite_Matur assay. It measures cell viability related to number of neurons using High Content Imaging of fluorescently labelled markers.[…] Using a type of morphology reporter, loss -of-signal activity can be used to understand developmental effects.
Cells are plated onto 96 well plates and allowed 2 hr for attachment to the substrate. At days in vitro (DIV) 5, Cytosine Arabinoside (AraC) is added to arrest glial cell growth. Chemicals are dosed and a media change is performed at DIV 7 of differentiation and is continued through DIV 12 when the experiment is terminated. Cells are fixed with […] and Hoechst Dye. Cells are stained using Millipore Mouse anti-MAP2MAB3418 (1:800) and Millipore Rabbit anti-Synaptophysinsc-1750 (1:250) primary antibodies and Alexa Fluor-488 goat anti-mouse and AlexaFluor-546 goat anti-rabbit secondary antibodies to label neuronal cell nuclei, synapses and neurites. A Cellomics ArrayScan VTi HCS Reader is used for automated image acquisition and analysis of neurite outgrowth.
In the case of `CCCCC(CC)COC(=O)c1ccccc1C(=O)OCC(CC)CCCC` (stereo not drawn), the half-maximal activity concentration (AC50) (in general, the midpoint of the concentration-response curve, whichever way the signal moves) is 7.31 µM (active) and 5.3 µM (active).

On to `CCCCOC(=O)c1ccccc1C(=O)OCCCC`, for which the concentration at half-maximal activity (AC50) is 81.3 µM (active).

For the compound `CO/C=C(/C(=O)OC)c1ccccc1Oc1cc(Oc2ccccc2C#N)ncn1`, the AC50 is 3.73 µM (active).

Take `CN(C)C(=S)SSC(=S)N(C)C`: the concentration at half-maximal activity (AC50) is 0.0653 µM (active).

Take `COP(=S)(OC)Oc1nc(Cl)c(Cl)cc1Cl`: the AC50 is 25.7 µM (active).

`Cc1ccc(-c2c(Cl)nc(C#N)n2S(=O)(=O)N(C)C)cc1`: the concentration at half-maximal activity (AC50) is 50 µM (active).

With `CCOC(=O)CC(SP(=S)(OC)OC)C(=O)OCC` (stereo not drawn), the AC50 is 50 µM (active).

On to `COP(N)(=O)SC` (stereo not drawn), for which the compound was called inactive.

Regarding `COC(=O)N(OC)c1ccccc1COc1ccn(-c2ccc(Cl)cc2)n1`, the AC50 is 0.0487 µM (active).

In the case of `CCOc1cc(Oc2ccc(C(F)(F)F)cc2Cl)ccc1[N+](=O)[O-]`, the concentration at half-maximal activity (AC50) is 15 µM (active).

Regarding `C=CCC1=C(C)[C@@H](OC(=O)[C@@H]2[C@@H](C=C(C)C)C2(C)C)CC1=O`, the half-maximal activity concentration (AC50) was 26.6 µM (active).

With `CC(C)(C)c1ccc(CSc2cnn(C(C)(C)C)c(=O)c2Cl)cc1`, the AC50 is 0.000347 µM (active).

For the compound `N#Cc1nn(-c2c(Cl)cc(C(F)(F)F)cc2Cl)c(N)c1S(=O)C(F)(F)F` (stereo not drawn), the AC50 was 15 µM (active).

(Values after PubChem BioAssay (EPA / NIEHS).)
